Laboratory results as given in PubChem BioAssay (EPA / NIEHS).
Results filed as inconclusive are left out. Some structures have more than one record in an assay (separate samples or runs), and their calls can disagree. Calls of active or inactive are those of the source. Rule for the calls, unless noted: active = hit-call score of the fitted dose curve at least 0.9, where 1 is the maximum; inactive = score below 0.9.

How the values were obtained:
[1] = ATG_NFI_CIS: Attagene CIS-FACTORIAL HepG2 Assay for human Nuclear Factor I (NFI) (AID 2282989); details: HepG2 cis-regulatory reporter, NFI response element transcription; actives raise or lower the signal
Summary of the method: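 Transfected HepG2 liver cells, exposed 24 h, supplied total RNA for oligo(dT) reverse transcription and reporter-specific PCR. Labelled, HpaI-cut fragments were sized by capillary electrophoresis; DMSO set the baseline for bidirectional fitting.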

[2] = target: Myc proto-oncogene protein (Homo sapiens) (UniProt P01106); test: ATG_Myc_CIS: Attagene CIS-FACTORIAL HepG2 Assay for human Myelocytomatosis (Myc) Proto-Oncogene Transcription Factor (AID 2282990); details: HepG2, Attagene cis-reporter transcription factor activity; actives raise or lower the signal
Summary of the method: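 DMSO-normalised, bidirectionally fitted reporter mRNA signal. HepG2 cells transfected with cis reporter constructs, treated 24 h; transcripts detected by RT-PCR, 6-FAM primer extension and CE.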

[3] = ATG_NF_kB_CIS: Attagene CIS-FACTORIAL HepG2 Assay for human Nuclear Factor Kappa B (NF-kB) (AID 2282991); details: HepG2 Attagene cis-factorial NF-kB reporter mRNA; actives raise or lower the signal
Summary of the method: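 Measures mRNA induction of an NF-kB-responsive cis-element reporter in HepG2 cells transfected with multiple reporter units, sampled 24 h post-dosing; quantified by fluorescence after RT-PCR and capillary electrophoresis, fitted for activation or inhibition against DMSO.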

[4] = ATG_Oct_MLP_CIS: Attagene CIS-FACTORIAL HepG2 Assay for human Octamer-Binding Transcription Factor (Oct) (AID 2282993); details: HepG2 Attagene cis-factorial Oct reporter, mRNA; actives raise or lower the signal
Summary of the method: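 Using HepG2 cells bearing transfected cis-reporter constructs, mRNA induction was read after 24 h by fluorescent RT-PCR and capillary electrophoresis, with DMSO defining baseline for gain- or loss-of-signal fits.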

[5] = target: human Peroxisome Proliferator-activated Receptor alpha (PPARa), PPARA (gene 5465) (UniProt Q07869); test: ATG_PPARa_TRANS: Attagene TRANS-FACTORIAL HepG2 Assay for human Peroxisome Proliferator-activated Receptor alpha (PPARa) (AID 2283001; active = hit-call score of the fitted dose curve at least 0.9, where 1 is the maximum;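 for AC50: potency for gain of reporter signal over DMSO so agonist or activator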)
Summary of the method: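 Cells (HepG2) are transfected with multiple reporter transcription units, exposed to chemical for 24 h, then total RNA is reverse-transcribed and amplified. Labelled products are quantified by capillary electrophoresis; induction is referenced to DMSO.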

[6] = target: Nuclear receptor subfamily 1 group I member 2 (Homo sapiens) (UniProt O75469); test: ATG_PXR_TRANS: Attagene TRANS-FACTORIAL HepG2 Assay for human Pregnane X Receptor (PXR) (AID 2283008; active = hit-call score of the fitted dose curve at least 0.9, where 1 is the maximum)
Summary of the method: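 Transactivation by exogenous PXR–GAL4 fusion measured as reporter transcript induction after 24 h compound treatment of transfected human HepG2 cells. Read-out via RT-PCR and capillary electrophoresis of labelled fragments, fitted upward relative to DMSO.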

[7] = target: human Retinoic Acid Receptor gamma (RARg), RARG (gene 5916) (UniProt P13631); test: ATG_RARg_TRANS: Attagene TRANS-FACTORIAL HepG2 Assay for human Retinoic Acid Receptor gamma (RARg) (AID 2283009; active = hit-call score of the fitted dose curve at least 0.9, where 1 is the maximum)
Summary of the method: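 Transactivation of exogenous RARg-Gal4 fusion measured as reporter transcript induction after 24 h in transfected HepG2 cells. RNA reverse-transcribed, amplified, fluorescently labeled and resolved by capillary electrophoresis; increase relative to DMSO.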

[8] = ATG_NRF2_ARE_CIS: Attagene CIS-FACTORIAL HepG2 Assay for human Nuclear Factor Erythroid 2 Related Factor 2 (NFR2) response to Antioxidant Response Elements (ARE) (AID 2282992); details: HepG2 Attagene ARE/NRF2 reporter, transcription factor activity; actives raise or lower the signal
Summary of the method: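 Endogenous transcription factor activity read out as reporter transcript levels (RT-PCR plus capillary electrophoresis, fluorescence) in transiently transfected HepG2 cells. Measured at 24 h after dosing; gain or loss of signal fitted versus DMSO.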

[9] = target: Cellular tumor antigen p53 (Homo sapiens) (UniProt P04637); test: ATG_p53_CIS: Attagene CIS-FACTORIAL HepG2 Assay for human p53 Transcription Factor (AID 2282994); details: HepG2 p53 cis-element reporter, Attagene mRNA; actives raise or lower the signal
Summary of the method: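 Endogenous p53 activity read in transiently transfected HepG2 from a cis-element-driven reporter transcript after 24 h exposure. RNA reverse-transcribed, PCR-amplified, fluorescently labelled and sized by capillary electrophoresis; gain or loss fitted against DMSO baseline.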

[10] = target: human Peroxisome Proliferator-activated Receptor delta (PPARd), PPARD (gene 5467) (UniProt Q03181); test: ATG_PPARd_TRANS: Attagene TRANS-FACTORIAL HepG2 Assay for human Peroxisome Proliferator-activated Receptor delta (PPARd) (AID 2283002; active = hit-call score of the fitted dose curve at least 0.9, where 1 is the maximum)
Summary of the method: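 Measured quantity: GAL4-UAS reporter transcript induction in HepG2 after 24 h chemical dosing, with NR-Gal4 chimeras supplied by transient transfection. Detection by RT-PCR and capillary electrophoresis; upward fit against DMSO.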

[11] = target: Peroxisome proliferator-activated receptor gamma (Homo sapiens) (UniProt P37231); test: ATG_PPARg_TRANS: Attagene TRANS-FACTORIAL HepG2 Assay for human Peroxisome Proliferator-activated Receptor-gamma (PPARg) (AID 2283007; active = hit-call score of the fitted dose curve at least 0.9, where 1 is the maximum)
Summary of the method: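 Gain-of-signal endpoint relative to DMSO, derived from reporter mRNA levels quantified by RT-PCR and capillary electrophoresis. Cells were HepG2 transiently expressing a chimeric NR-Gal4 construct with GAL4-UAS reporters, exposed to chemicals for 24 h.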

[12] = BSK_3C_TissueFactor: BioMAP Diversity Plus: 3C Assay for Tissue Factor Biomarker Activity (AID 2282997); details: BioMAP 3C HUVEC, tissue factor biomarker readout; actives raise or lower the signal
Summary of the method: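 Tissue Factor measured by ELISA, 24 h after treatment of primary HUVEC in the BioMAP 3C setting.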

[13] = BSK_3C_uPAR: BioMAP Diversity Plus: 3C Assay for Urokinase-type plasminogen activator receptor (uPAR) Biomarker Activity (AID 2282998); details: BioMAP 3C HUVEC, uPAR biomarker ELISA; actives raise or lower the signal
Summary of the method: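 In this endothelial cell-based assay, human umbilical vein primary cells were treated with chemicals and harvested at 24 h. uPAR was quantified using ELISA, with gains or losses fitted relative to DMSO controls.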

[14] = BSK_3C_VCAM1: BioMAP Diversity Plus: 3C Assay for Vascular cell adhesion molecule 1 (VCAM1) Biomarker Activity (AID 2282999); details: BioMAP 3C HUVEC, VCAM1 ELISA, cytokine-stimulated; actives raise or lower the signal
Summary of the method: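 Vascular primary endothelium (human umbilical vein) was exposed to chemicals and assayed 24 h later. VCAM-1 levels came from ELISA, with DMSO serving as baseline for bidirectional fitting.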

[15] = BSK_4H_Eotaxin3: BioMAP Diversity Plus: 4H Assay for Eotaxin 3 Biomarker Activity (AID 2283000); details: primary human endothelial cells (HUVEC); actives raise or lower the signal
Summary of the method: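 Eotaxin-3 (CCL26) levels were measured by ELISA in HUVEC primary cultures 24 h post-dosing. Gain or loss of signal was fitted in both directions, with DMSO serving as baseline and negative control.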

[16] = read-out: Intercellular Adhesion Molecule 1 (ICAM1), ICAM1 (gene 3383); test: BSK_3C_ICAM1: BioMAP Diversity Plus: 3C Assay for Intercellular Adhesion Molecule 1 (ICAM1) Biomarker Activity (AID 2283003); details: primary human endothelial cells (HUVEC); actives raise or lower the signal
Summary of the method: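 ELISA readout of ICAM1 in human umbilical vein endothelial cells in the 3C system, taken 24 h post-dose. Gain or loss of signal versus DMSO was fitted in both directions, with SRB total-protein staining run in parallel.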

[17] = BSK_3C_Proliferation: Cell Proliferation Assessment in the BioMAP Diversity Plus: 3C Assay (AID 2283006); details: primary human endothelial cells (HUVEC);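 for AC50: potency may reflect either rise or fall in cell number versus DMSO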
Summary of the method: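 Proliferation as total protein: sulforhodamine B (0.1%) stain of TCA-fixed subconfluent human umbilical vein endothelial cells, absorbance 560 nm, 48 h after dosing. Activity fitted in both directions against DMSO baseline.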

[18] = target: human RAR-related Orphan Receptor beta (RORb), RORB (gene 6096) (UniProt Q92753); test: ATG_RORb_TRANS: Attagene TRANS-FACTORIAL HepG2 Assay for human RAR-related Orphan Receptor beta (RORb) (AID 2283010; active = hit-call score of the fitted dose curve at least 0.9, where 1 is the maximum)
Summary of the method: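 Read-out is reporter mRNA induction, quantified by RT-PCR with fluorescent capillary electrophoresis, 24 h post-dose in transiently transfected HepG2 expressing exogenous NR-Gal4 chimera. Activity fitted upward versus DMSO.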

[19] = target: human Retinoic Acid Receptor beta (RARb), RARB (gene 5915) (UniProt P10826); test: ATG_RARb_TRANS: Attagene TRANS-FACTORIAL HepG2 Assay for human Retinoic Acid Receptor beta (AID 2283004; active = hit-call score of the fitted dose curve at least 0.9, where 1 is the maximum)
Summary of the method: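 HepG2 cells were transiently transfected with GAL4-UAS reporter units that report activity of exogenous chimeric NR-Gal4 proteins, then exposed to compound for 24 h. Reporter mRNA was quantified by RT-PCR with capillary electrophoresis fluorescence, as gain of signal over DMSO.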

Measured: AC50

human Peroxisome Proliferator-activated Receptor alpha (PPARa), PPARA (gene 5465), sequence (Q07869 whole entry, looked up): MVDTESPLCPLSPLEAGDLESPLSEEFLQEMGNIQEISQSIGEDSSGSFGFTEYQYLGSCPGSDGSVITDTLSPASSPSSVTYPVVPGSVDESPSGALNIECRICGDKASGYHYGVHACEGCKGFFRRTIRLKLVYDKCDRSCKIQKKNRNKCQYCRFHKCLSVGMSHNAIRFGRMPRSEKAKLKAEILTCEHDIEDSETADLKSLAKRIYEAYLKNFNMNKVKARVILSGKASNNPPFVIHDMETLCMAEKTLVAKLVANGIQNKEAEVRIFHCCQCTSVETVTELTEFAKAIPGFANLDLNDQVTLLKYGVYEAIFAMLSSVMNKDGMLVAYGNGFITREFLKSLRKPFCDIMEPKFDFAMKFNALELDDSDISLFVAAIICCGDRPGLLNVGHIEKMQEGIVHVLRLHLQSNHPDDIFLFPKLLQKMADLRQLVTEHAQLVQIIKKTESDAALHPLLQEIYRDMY
Peroxisome proliferator-activated receptor gamma (Homo sapiens), sequence (P37231 whole entry, looked up, the tested form may be a part): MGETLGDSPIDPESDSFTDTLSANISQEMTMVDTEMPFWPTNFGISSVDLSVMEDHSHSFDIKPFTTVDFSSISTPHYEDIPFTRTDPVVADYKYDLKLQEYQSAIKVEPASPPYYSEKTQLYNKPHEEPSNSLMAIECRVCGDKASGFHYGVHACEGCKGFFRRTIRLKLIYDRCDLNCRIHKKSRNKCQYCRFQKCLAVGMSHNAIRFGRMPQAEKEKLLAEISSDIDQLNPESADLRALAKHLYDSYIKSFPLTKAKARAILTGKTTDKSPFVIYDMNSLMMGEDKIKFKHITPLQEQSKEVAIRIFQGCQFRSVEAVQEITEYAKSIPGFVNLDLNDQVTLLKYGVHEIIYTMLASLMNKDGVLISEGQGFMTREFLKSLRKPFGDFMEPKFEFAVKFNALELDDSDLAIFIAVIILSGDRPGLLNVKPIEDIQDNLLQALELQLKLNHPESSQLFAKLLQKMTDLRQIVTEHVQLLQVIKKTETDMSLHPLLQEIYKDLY
Nuclear receptor subfamily 1 group I member 2 (Homo sapiens), sequence (O75469 whole entry, looked up, the tested form may be a part): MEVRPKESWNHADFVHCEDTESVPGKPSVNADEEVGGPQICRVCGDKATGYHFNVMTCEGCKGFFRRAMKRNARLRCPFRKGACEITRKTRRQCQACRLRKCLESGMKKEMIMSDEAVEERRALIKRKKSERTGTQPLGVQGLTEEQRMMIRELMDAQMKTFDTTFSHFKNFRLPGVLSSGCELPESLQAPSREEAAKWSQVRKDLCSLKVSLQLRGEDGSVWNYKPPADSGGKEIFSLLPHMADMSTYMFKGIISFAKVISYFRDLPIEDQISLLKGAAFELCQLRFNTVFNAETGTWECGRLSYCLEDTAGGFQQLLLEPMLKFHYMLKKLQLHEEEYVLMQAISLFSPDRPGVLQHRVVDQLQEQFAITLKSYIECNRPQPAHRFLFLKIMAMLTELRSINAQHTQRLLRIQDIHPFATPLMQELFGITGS
Cellular tumor antigen p53 (Homo sapiens), sequence (P04637 whole entry, looked up): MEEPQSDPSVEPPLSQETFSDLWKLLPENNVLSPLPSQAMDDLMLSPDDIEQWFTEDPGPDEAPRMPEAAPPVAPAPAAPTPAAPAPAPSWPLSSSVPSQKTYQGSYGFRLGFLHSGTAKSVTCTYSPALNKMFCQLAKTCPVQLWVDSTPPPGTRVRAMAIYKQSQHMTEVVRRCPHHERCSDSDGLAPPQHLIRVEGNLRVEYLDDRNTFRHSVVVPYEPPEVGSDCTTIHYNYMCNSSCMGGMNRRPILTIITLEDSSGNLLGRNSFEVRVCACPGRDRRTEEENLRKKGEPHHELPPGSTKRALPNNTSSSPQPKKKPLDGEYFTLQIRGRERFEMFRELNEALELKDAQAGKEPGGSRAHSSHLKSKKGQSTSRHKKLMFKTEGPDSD
human RAR-related Orphan Receptor beta (RORb), RORB (gene 6096), sequence (Q92753 whole entry, looked up, the tested form may be a part): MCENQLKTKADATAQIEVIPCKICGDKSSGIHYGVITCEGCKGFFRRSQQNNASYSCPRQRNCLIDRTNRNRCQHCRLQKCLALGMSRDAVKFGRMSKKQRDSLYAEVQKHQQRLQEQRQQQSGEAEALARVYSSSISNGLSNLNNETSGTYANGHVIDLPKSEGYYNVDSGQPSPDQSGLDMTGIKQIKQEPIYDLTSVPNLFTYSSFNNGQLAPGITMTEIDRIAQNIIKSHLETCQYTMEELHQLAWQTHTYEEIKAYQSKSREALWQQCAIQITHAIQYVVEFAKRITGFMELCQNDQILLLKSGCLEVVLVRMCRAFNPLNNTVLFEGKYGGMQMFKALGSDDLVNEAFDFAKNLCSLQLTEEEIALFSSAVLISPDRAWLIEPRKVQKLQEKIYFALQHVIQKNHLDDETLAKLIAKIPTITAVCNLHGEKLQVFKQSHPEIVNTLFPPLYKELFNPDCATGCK
Myc proto-oncogene protein (Homo sapiens), sequence (P01106 whole entry, looked up): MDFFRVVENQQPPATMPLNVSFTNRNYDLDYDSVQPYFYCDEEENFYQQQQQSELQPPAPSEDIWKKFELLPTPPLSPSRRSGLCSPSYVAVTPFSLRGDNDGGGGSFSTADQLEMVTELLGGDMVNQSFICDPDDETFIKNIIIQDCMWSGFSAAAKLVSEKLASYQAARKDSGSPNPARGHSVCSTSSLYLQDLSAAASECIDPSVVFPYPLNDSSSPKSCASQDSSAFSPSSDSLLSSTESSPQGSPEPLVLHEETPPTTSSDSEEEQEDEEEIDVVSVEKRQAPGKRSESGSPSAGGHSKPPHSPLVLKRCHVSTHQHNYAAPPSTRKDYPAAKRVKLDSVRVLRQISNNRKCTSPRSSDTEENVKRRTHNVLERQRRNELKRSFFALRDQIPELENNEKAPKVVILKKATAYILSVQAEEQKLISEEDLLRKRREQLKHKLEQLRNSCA
human Peroxisome Proliferator-activated Receptor delta (PPARd), PPARD (gene 5467), sequence (Q03181 whole entry, looked up, the tested form may be a part): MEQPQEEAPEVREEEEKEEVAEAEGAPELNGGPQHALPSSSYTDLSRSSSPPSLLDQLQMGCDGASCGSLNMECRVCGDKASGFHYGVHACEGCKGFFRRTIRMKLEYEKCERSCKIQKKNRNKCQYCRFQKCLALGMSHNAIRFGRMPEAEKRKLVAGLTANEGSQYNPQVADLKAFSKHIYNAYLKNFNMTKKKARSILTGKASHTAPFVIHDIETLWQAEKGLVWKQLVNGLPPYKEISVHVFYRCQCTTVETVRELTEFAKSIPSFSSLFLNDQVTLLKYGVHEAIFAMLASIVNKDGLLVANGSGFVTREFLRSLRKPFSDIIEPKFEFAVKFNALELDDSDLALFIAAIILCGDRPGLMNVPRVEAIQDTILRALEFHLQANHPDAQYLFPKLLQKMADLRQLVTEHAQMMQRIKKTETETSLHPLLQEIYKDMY
human Retinoic Acid Receptor gamma (RARg), RARG (gene 5916), sequence (P13631 whole entry, looked up, the tested form may be a part): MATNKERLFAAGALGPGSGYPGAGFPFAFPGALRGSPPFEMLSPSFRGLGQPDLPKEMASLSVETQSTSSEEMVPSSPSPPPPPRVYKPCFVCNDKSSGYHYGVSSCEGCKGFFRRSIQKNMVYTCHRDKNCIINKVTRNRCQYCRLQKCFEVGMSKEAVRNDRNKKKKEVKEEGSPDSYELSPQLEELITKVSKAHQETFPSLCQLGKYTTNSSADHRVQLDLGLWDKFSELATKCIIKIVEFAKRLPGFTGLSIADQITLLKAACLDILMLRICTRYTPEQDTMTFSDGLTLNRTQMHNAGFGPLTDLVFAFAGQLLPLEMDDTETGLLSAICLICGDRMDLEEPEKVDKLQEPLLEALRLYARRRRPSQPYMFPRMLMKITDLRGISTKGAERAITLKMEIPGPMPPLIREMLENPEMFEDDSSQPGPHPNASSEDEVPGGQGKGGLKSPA
human Retinoic Acid Receptor beta (RARb), RARB (gene 5915), sequence (P10826 whole entry, looked up, the tested form may be a part): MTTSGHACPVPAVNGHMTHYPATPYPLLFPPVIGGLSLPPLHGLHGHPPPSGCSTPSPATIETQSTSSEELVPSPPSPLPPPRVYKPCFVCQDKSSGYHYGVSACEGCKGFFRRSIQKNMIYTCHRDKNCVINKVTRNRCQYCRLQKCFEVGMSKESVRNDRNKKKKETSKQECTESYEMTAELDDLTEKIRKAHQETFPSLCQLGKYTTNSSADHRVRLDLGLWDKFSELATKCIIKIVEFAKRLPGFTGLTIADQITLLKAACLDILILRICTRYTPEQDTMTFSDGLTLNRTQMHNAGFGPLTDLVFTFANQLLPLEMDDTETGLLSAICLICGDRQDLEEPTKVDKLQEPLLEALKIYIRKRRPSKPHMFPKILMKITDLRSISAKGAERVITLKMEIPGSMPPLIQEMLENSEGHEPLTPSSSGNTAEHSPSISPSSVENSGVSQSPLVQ

O=CCCc1ccccc1
active: [6] 28.4 µM
inactive: [1] | [2] | [3] | [4] | [5] | [7]

CC(C=O)Cc1ccc(C(C)C)cc1 (stereo not given)
active: [5] 49.1 µM
inactive: [1] | [2] | [3] | [8] | [9] | [10] | [11] | [6]

c1ccc(CCCc2ccccn2)cc1
inactive: [1] | [2] | [3] | [4] | [9] | [5]
active: [6] 18.6 µM

Cc1ccc(Nc2ccc(O)c3c2C(=O)c2ccccc2C3=O)cc1
inactive: [1] | [2] | [3] | [9] | [13] | [14] | [15] | [5] | [10] | [16] | [17] | [11] | [6]
active: [12] 1.13 µM

COc1ccc(O)cc1
inactive: [1] | [2] | [3] | [4] | [9] | [5] | [11]

CC(C)(C)C(=O)c1ccccc1
inactive: [1] | [2] | [3] | [8] | [9] | [5] | [10] | [6] | [18]

OCCOCCOCCOCCO
inactive: [1] | [2] | [3] | [8] | [9] | [5]

CC[C@]12CCCN3CCc4c(n(c5ccccc45)[C@@](O)(C(=O)OC)C1)[C@@H]32
active: [3] 170 µM | [9] 164 µM | [6] 2.99 µM
inactive: [1] | [2] | [4]

CC(C)CCCCCCCOC(=O)c1ccc(C(=O)OCCCCCCCC(C)C)c(C(=O)OCCCCCCCC(C)C)c1
inactive: [1] | [2] | [3] | [4] | [9] | [5] | [11] | [6]

O=Nc1ccc(Nc2ccccc2)cc1
inactive: [2] | [5] | [10] | [6]
active: [1] 56.4 µM | [3] 12.1 µM | [8] 7.16 µM | [9] 54.3 µM | [11] 26.6 µM

COc1cc2ncnc(Nc3cccc(Cl)c3)c2cc1OC
inactive: [1] | [2] | [5] | [10] | [11] | [6]
active: [3] 40.8 µM | [4] 25 µM | [9] 1.57 µM

Clc1cccc(Cl)n1
inactive: [1] | [2] | [3] | [8] | [9] | [5] | [10] | [6]

C=CCOc1nc(OCC=C)nc(OCC=C)n1
inactive: [1] | [2] | [3] | [4] | [9] | [5] | [10]
active: [11] 61.4 µM | [6] 14.9 µM

C=CCOC(=O)CCC1CCCCC1
inactive: [1] | [2] | [8] | [4] | [9] | [13] | [14] | [15] | [5] | [16] | [17] | [11] | [6]
active: [17] 31.6 µM

CC(C)[C@@H]1CC[C@@H](C)CC1=O
inactive: [1] | [2] | [8] | [4] | [9] | [5] | [6] | [18]

CCN(CC)c1ccc2c(-c3ccccc3C(=O)O)c3ccc(=[N+](CC)CC)cc-3oc2c1
inactive: [1] | [2] | [4] | [9] | [10]
active: [8] 36.7 µM | [11] 30.4 µM | [6] 0.335 µM

O=C1CCCCCCCCCCCCCCO1
inactive: [1] | [2] | [9] | [18]
active: [8] 74.4 µM | [4] 69.4 µM | [12] 26.5 µM | [13] 20 µM | [14] 17.9 µM | [15] 27.3 µM | [5] 100 µM | [10] 179 µM | [16] 28.6 µM | [17] 20 µM | [6] 48.3 µM

CCCCO
inactive: [1] | [2] | [8] | [4] | [9] | [5] | [6] | [18]

CCCCNC(=O)NS(=O)(=O)c1ccc(C)cc1
inactive: [1] | [2] | [8] | [4] | [9] | [5] | [10] | [11] | [6] | [18]

CC(C#N)(CCC(=O)O)N=NC(C)(C#N)CCC(=O)O (stereo not given)
inactive: [1] | [2] | [8] | [4] | [9] | [5] | [6] | [18]

O=C(O)CCSCCC(=O)O
inactive: [1] | [2] | [8] | [4] | [9] | [5] | [11] | [6]

CC(C)=CCCC(C)=CCCC(C)=CCO
active: [8] 18.8 µM | [6] 10.2 µM
inactive: [1] | [2] | [4] | [9] | [5] | [19]

O=C(O)c1cn(-c2ccc(F)cc2)c2cc(N3CCNCC3)c(F)cc2c1=O
inactive: [1] | [2] | [8] | [4] | [9] | [13] | [14] | [15] | [16] | [17]
